DT40 TDP1 CPT – qHTS for Inhibitors of human tyrosyl-DNA phosphodiesterase 1 (TDP1): qHTS in cells in presence of CPT. chicken DT40 Tdp1-/-;hTDP1 cells + 20 nM CPT, ATP luminescence, 48 h. Potency, µM (doses to about 46.2 µM), for the others: at the top dose activity change, negative = growth inhibition, hits mostly inhibitors. 420,000 compounds, 12% hits; further: potency means the concentration at half of the fitted maximal effect; nearly all actives have a fitted effect of over 55% in size
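Chicken DT40 Tdp1-/- cells stably complemented with human TDP1 were seeded at 400 cells/well in medium containing 20 nM camptothecin, exposed to pin-transferred compounds, and grown at 37 °C for at least 48 hr. Viability was read as ATP luminescence.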
IL1B secr inh – qHTS for Inhibitors of Inflammasome Signaling: IL-1-beta AlphaLISA Primary Screen; THP-1 LPS/ATP IL-1B secretion, AlphaLISA, 16 h; stronger effect = lower value; activity change, % at 57.5 µM; 360,000 compounds, 4.7% hits; in the data active means activity change below about -50%; inconclusive means mostly about -30% to -49%
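THP-1 cells pretreated 1 hr with compounds (up to 57.5 uM final), then stimulated with LPS (250 ng/mL final) plus ATP (1.25 mM final); secreted IL-1B measured by AlphaLISA after 16 hr, decreased signal indicating inhibition.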
HT1080 IDH1KD tx – qHTS for induction of synthetic lethality in tumor cells producing 2HG: qHTS for the HT-1080-IDH1KD cell line | HT-1080 IDH1 knockdown viability, ATP luminescence, 48 h | Potency, µM (series often up to 46.1 µM), without a hit: at the highest dose activity, negative = toxicity, most hits filed as cytotoxic | 360,000 compounds, 2% hits | AID 686971, 2013;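 further: potency means the concentration at half of the fitted maximal effect; 0% = DMSO wells and -100% = cell-free medium wells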
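After a 2 h attachment period, IDH1KD HT-1080 cells took pin-transferred compound for 48 h at 37 °C; ATP-based luminescence after 10 min room-temperature reagent incubation reported viability.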
TDP1 cell noCPT – qHTS for Inhibitors of human tyrosyl-DNA phosphodiesterase 1 (TDP1): qHTS in cells in absence of CPT; 420,000 compounds, 15% hits; AID 686978, 2013; DT40 Tdp1-/- hTDP1 cells, no CPT, ATP luminescence, 48 h; Potency, µM (titrated, usually from 46.2 µM), for inactives: at the highest dose activity change, negative = growth inhibition, most hits filed as inhibitors; further: potency means the concentration at half of the fitted maximal effect; nearly all actives have a fitted effect of over 55% in size
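Chicken DT40 Tdp1-/- cells complemented with human TDP1, screened without camptothecin (DMSO vehicle only), 400 cells/well. Compounds pin-transferred, cells incubated at 37 °C for at least 48 hr. Growth read as ATP-dependent luminescence (CellTiter-Glo, 30 min at RT).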
HT1080-NT tox – qHTS for induction of synthetic lethality in tumor cells producing 2HG: qHTS for the HT-1080-NT fibrosarcoma cell line. 360,000 compounds, 1.6% hits. AID 686970, 2013. Potency, µM (top dose mostly 46.1 µM), for inactives: top-dose activity, negative = less viability, actives largely listed as cytotoxic. HT-1080-NT fibrosarcoma viability, CellTiter-Glo ATP luminescence, 48 h;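 further: NT is the 2HG producing partner of a matched IDH1 knockdown line; potency means the concentration at half of the fitted maximal effect; 0% = DMSO-treated cells and -100% = media-only wells without cells; nearly all actives have a fitted effect of over 55% in size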
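Read-out is CellTiter-Glo luminescence after 10 minutes at room temperature, following 48 hours' compound treatment of HT-1080-NT cells (750 cells/well, RPMI, 5% FBS, 37 degrees C).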
An asterisk follows results filed as active; [ ] = another dose, or the depositor's remark. A selection: hits, their analogues and other compounds. The true share with any hit is near 19%. Unless noted, the call rests on the fitted dose curve; in most records, active means well fitted curve in the direction sought with a large enough effect; inconclusive means small, poorly fitted or top-dose-only effect, or another doubt; inactive means no such curve, though single readings can be large; an effect the other way counts as inactive or inconclusive. Unless noted, on the % scale 0 is the no-effect control and ±100 the full control effect.

How did Cc1cc(-c2ccc(C)c(S(=O)(=O)NC(c3cccs3)C(C)C)c2)on1 (stereo not drawn) do in these assays?
DT40 TDP1 CPT: 18.4µM*; TDP1 cell noCPT: 18.4µM*

How did O=C(OCc1ccc([N+](=O)[O-])cc1)c1cc(=O)c2ccccc2o1 do in these assays?
DT40 TDP1 CPT: 30.1%; IL1B secr inh: 14.8; HT1080 IDH1KD tx: 20.3%; TDP1 cell noCPT: -18.3%; HT1080-NT tox: -1.7%

How did COc1ccc2[nH]cc(CCNc3ccnc(-c4ccccc4C)n3)c2c1 do in these assays?
DT40 TDP1 CPT: 20.6µM*; TDP1 cell noCPT: inconclusive

Results for COc1cc([C@H]2c3c(cc(OC)c(O)c3OC)C[C@@H](CO)[C@@H]2CO[C@@H]2O[C@H](CO)[C@@H](O)[C@H](O)[C@H]2O)cc(OC)c1O ?
DT40 TDP1 CPT: -4.1%; IL1B secr inh: 2.5; HT1080 IDH1KD tx: 1.7%; TDP1 cell noCPT: 1.0%; HT1080-NT tox: 3.3%

What do the screens show for `Cc1cccc(-n2c(O)c(C=NC3CCS(=O)(=O)C3)c3ccccc3c2=O)c1C` (stereo not drawn)?
DT40 TDP1 CPT: 5.17µM*; IL1B secr inh: -0.9; HT1080 IDH1KD tx: -8.8%; TDP1 cell noCPT: inconclusive; HT1080-NT tox: -16.4%

Results for CC(=O)N1CCc2c(sc(NC(=O)C3CCCN3S(=O)(=O)c3cccs3)c2C(N)=O)C1 (stereo not drawn) ?
DT40 TDP1 CPT: 20.6µM*; IL1B secr inh: 68.8; HT1080 IDH1KD tx: -7.3%; TDP1 cell noCPT: 16.4µM*; HT1080-NT tox: -11.7%

How did O=C(NCC(c1ccc2c(c1)OCO2)N1CCOCC1)c1ccccc1 (stereo not drawn) do in these assays?
DT40 TDP1 CPT: -23.1%; TDP1 cell noCPT: inconclusive

Results for COc1cc(/C=N/NC(=O)c2cccc3ccccc23)cc(OC)c1OC ?
DT40 TDP1 CPT: -7.1%; IL1B secr inh: 77.7; HT1080 IDH1KD tx: 0.5%; TDP1 cell noCPT: inconclusive; HT1080-NT tox: -9.3%

Results for Cc1nccn1CCCNC(=O)CC1C(=O)NCCN1Cc1ccc(F)cc1Cl (stereo not drawn) ?
DT40 TDP1 CPT: 0.9%; IL1B secr inh: 4.8; HT1080 IDH1KD tx: -6.2%; TDP1 cell noCPT: 0.2%; HT1080-NT tox: -4.6%

Results for CCOC(=O)/C(N=Nc1ccc2c(c1)OCO2)=C(\C)O ?
DT40 TDP1 CPT: 2.2%; IL1B secr inh: -4.7; HT1080 IDH1KD tx: -19.4%; TDP1 cell noCPT: -0.1%; HT1080-NT tox: -23.8%

How did CCOc1ccc(NC(=O)C2Cc3ccccc3N2C(=O)c2ccccc2)cc1 (stereo not drawn) do in these assays?
DT40 TDP1 CPT: 23.1µM*; TDP1 cell noCPT: 20.6µM*

What do the screens show for `Cc1cccc(C)c1NC(=O)CNC(=O)c1c(-c2ccccc2)noc1C`?
DT40 TDP1 CPT: 10.7%; IL1B secr inh: 12.1; HT1080 IDH1KD tx: 7.9%; TDP1 cell noCPT: -0.5%; HT1080-NT tox: 4.8%

How did CCN(CC(=O)NCc1cccs1)C(=O)c1ccc(NS(=O)(=O)c2ccc(F)cc2)cc1 do in these assays?
DT40 TDP1 CPT: -0.7%; IL1B secr inh: 7.4; HT1080 IDH1KD tx: -4.4%; TDP1 cell noCPT: -28.1%; HT1080-NT tox: -7.9%

What do the screens show for `COc1ccc(S(=O)CC(=O)Nc2ccc(Cl)cc2Cl)cc1` (stereo not drawn)?
DT40 TDP1 CPT: -4.6%; IL1B secr inh: -7.5; HT1080 IDH1KD tx: 0.2%; TDP1 cell noCPT: -17.6%; HT1080-NT tox: 7.0%

Results for Cc1ccc(C)c(C(C)NC(=O)c2ccc(Br)o2)c1 (stereo not drawn) ?
DT40 TDP1 CPT: inconclusive; IL1B secr inh: -57.2*; HT1080 IDH1KD tx: 2.4%; TDP1 cell noCPT: inconclusive; HT1080-NT tox: -2.8%

Screens from PubChem BioAssay.
